Drawing on PubChem BioAssay (EPA / NIEHS), this text covers outcome and AC50 for eleven molecules.

A short description of experiment [1]: ATG_CRE_CIS: Attagene CIS-FACTORIAL HepG2 Assay for human cAMP Responsive Element (CRE) binding protein 3 (AID 2282926). As to conditions: HepG2 CRE cis-reporter, Attagene multiplexed mRNA; actives raise or lower the signal. In a few lines:
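We dosed HepG2 cells bearing multiple cis-promoter reporter units for 24 h and measured reporter mRNA by RT-PCR with capillary electrophoresis detection. Bidirectional concentration-response fitting used DMSO as negative control.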

Experiment [2] concerns the target CCAAT/enhancer-binding protein beta (Homo sapiens) (UniProt P17676). Briefly: ATG_C_EBP_CIS: Attagene CIS-FACTORIAL HepG2 Assay for human CCAAT/Enhancer Binding Protein (C/EBP) beta (AID 2282927). As to conditions: HepG2 Attagene cis-factorial transcription factor reporter; actives raise or lower the signal. Summed up:
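Chemical-treated HepG2 cells (24 h) bearing cis-regulated reporter constructs were processed for total RNA, then reverse transcription, PCR amplification, fluorescent primer extension and fragment analysis; gain- and loss-of-signal were fitted against DMSO.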

Experiment [3] is described as follows: ATG_CMV_CIS: Attagene CIS-FACTORIAL HepG2 Assay for human CMV (Internal Marker) (AID 2282928).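 Further: endpoint acts as a background internal control marker rather than a target.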 As to conditions: HepG2 CMV promoter reporter, transcription factor profiling; actives raise or lower the signal. In a few lines:
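HepG2 cells transiently transfected with multiple cis-regulated reporter units; 24 h compound exposure. Reporter mRNA quantified by RT-PCR, 6-FAM primer-extension labeling, HpaI digestion and capillary electrophoresis; bidirectional fitting against DMSO baseline.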

A short description of experiment [4]: ATG_DR4_LXR_CIS: Attagene CIS-FACTORIAL HepG2 Assay for human Liver X Receptor (LXR), DR4 submotif (AID 2282929). As to conditions: HepG2 Attagene DR4 cis-reporter, mRNA transcription; actives raise or lower the signal. In a few lines: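 Total RNA from 24 h-treated, MRTU-transfected HepG2 cells underwent reverse transcription, PCR, fluorescent primer extension and restriction digestion before capillary electrophoresis. Both increases and decreases in reporter signal were fitted against DMSO.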

In experiment [5] the target is Aryl hydrocarbon receptor (Homo sapiens) (UniProt P35869). Briefly: ATG_Ahr_CIS: Attagene CIS-FACTORIAL HepG2 Assay for human Aryl Hydrocarbon Receptor (Ahr) (AID 2282930). As to conditions: HepG2 AhR cis-factorial reporter transcription; actives raise or lower the signal. In a few lines:
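Following 24 h of chemical dosing, transfected HepG2 liver cells with cis-driven reporter units were lysed for RNA; reporter mRNA was quantified via RT-PCR and capillary electrophoresis, and responses fitted bidirectionally from DMSO.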

Experiment [6] is described as follows: ATG_AP_2_CIS: Attagene CIS-FACTORIAL HepG2 Assay for human Activator Protein 2 (AP-2) (AID 2282932). As to conditions: HepG2 AP-2 cis-reporter, Attagene transcription factor profiling; actives raise or lower the signal. Summed up:
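Bidirectional curve fitting against DMSO was applied to reporter mRNA signals from HepG2 cells 24 h after dosing. Cis-promoter reporter units, transiently transfected, were read by RT-PCR plus capillary electrophoresis.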

Experiment [7] can be described thus: ATG_BRE_CIS: Attagene CIS-FACTORIAL HepG2 Assay for human Bone Morphogenetic Protein (BMP) Response Element (BRE) (AID 2282933). As to conditions: HepG2 BMP response element reporter, Attagene transcription factor profiling; actives raise or lower the signal. Summed up: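 Multiplexed cis-reporter assay, HepG2, 24 h exposure. mRNA from reporter units quantified via RT-PCR/CE; DMSO baseline; bidirectional curve fit.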

Experiment [8] concerns the target Retinoic acid receptor alpha (Homo sapiens) (UniProt P10276). Briefly: ATG_DR5_RAR_CIS: Attagene CIS-FACTORIAL HepG2 Assay for human Retinoic Acid Receptor Alpha (RARE), DR5 submotif (AID 2282934). As to conditions: HepG2 Attagene cis-factorial RARE DR5 reporter, mRNA; actives raise or lower the signal. Summed up:
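Transfected HepG2 reporter cells are exposed to chemicals for 24 h. Then RNA is extracted and the DR5 element reporter transcript is measured by RT-PCR and capillary electrophoresis, with bidirectional curve fitting relative to DMSO.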

The nature of experiment [9]: ATG_E_Box_CIS: Attagene CIS-FACTORIAL HepG2 Assay for human Enhancer Box (E-box) (AID 2282936). As to conditions: HepG2 E-box cis-reporter transcription, actives raise or lower the signal. In a few lines: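 Multiplexed CIS reporter system in transiently transfected HepG2 cells measures native transcription factor activity. Reporter RNA after 24 h exposure is profiled by RT-PCR-capillary electrophoresis.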

The nature of experiment [10]: ATG_M_61_CIS: Attagene CIS-FACTORIAL HepG2 Assay for M61 Transcription Factor (Internal Marker) (AID 2282937). As to conditions: HepG2 Attagene CIS-FACTORIAL M61 internal marker reporter; actives raise or lower the signal. In a few lines:
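Transfect HepG2 with MRTUs; dose 24 h; isolate RNA; reverse-transcribe with DNase I treatment; PCR-amplify, FAM-label and cut with HpaI for 2 h at 37 C; resolve by CE. Bidirectional fitting against DMSO.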

Experiment [11] in a line: ATG_EGR_CIS: Attagene CIS-FACTORIAL HepG2 Assay for human Early Growth Response 1 (EGR1) (AID 2282938). As to conditions: HepG2 Attagene CIS-FACTORIAL EGR reporter mRNA; actives raise or lower the signal. In a few lines:
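After a 24 h treatment of transiently transfected HepG2 cells, total RNA was reverse-transcribed and reporter sequences PCR-amplified, labelled and run on capillary electrophoresis. Reporters sit under cis-regulatory promoters sensing endogenous factors.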

Experiment [12] deals with Transcription factor E2F1 (Homo sapiens) (UniProt Q01094). Briefly: ATG_E2F_CIS: Attagene CIS-FACTORIAL HepG2 Assay for human E2F Transcription Factor 1 (AID 2282935). As to conditions: HepG2 Attagene cis-reporter, E2F reporter RNA transcripts; actives raise or lower the signal. Summed up: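 Multiplexed cis-reporter assay: HepG2, transient transfection, 24 h dosing, mRNA quantitation by labeled RT-PCR and CE.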
Chain of Transcription factor E2F1 (Homo sapiens) (Q01094 whole entry, looked up): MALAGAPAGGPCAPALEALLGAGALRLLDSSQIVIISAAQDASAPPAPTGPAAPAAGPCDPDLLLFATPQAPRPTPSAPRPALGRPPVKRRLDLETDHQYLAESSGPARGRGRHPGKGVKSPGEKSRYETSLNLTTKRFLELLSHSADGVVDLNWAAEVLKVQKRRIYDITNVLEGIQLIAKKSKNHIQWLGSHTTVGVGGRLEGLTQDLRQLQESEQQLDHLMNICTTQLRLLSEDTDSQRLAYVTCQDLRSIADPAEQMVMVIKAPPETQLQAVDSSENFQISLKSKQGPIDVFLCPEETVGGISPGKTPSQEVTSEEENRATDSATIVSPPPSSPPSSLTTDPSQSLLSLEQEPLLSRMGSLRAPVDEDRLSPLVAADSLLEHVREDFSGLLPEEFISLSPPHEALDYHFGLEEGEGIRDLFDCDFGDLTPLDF

The nature of experiment [13]: ATG_AP_1_CIS: Attagene CIS-FACTORIAL HepG2 Assay for human Activator Protein 1 (AP-1) (AID 2282931). As to conditions: HepG2 Attagene cis-factorial AP-1 reporter mRNA; actives raise or lower the signal. In a few lines: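 HepG2, transient cis-reporter transfection; 24 h; readout RT-PCR/CE fluorescence; DMSO baseline, gain and loss fitted.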

Activity calls are given as the source filed them. How the source made its calls: active means hit-call score of the fitted dose curve at least 0.9, where 1 is the maximum; inactive means score below 0.9.

Chain of CCAAT/enhancer-binding protein beta (Homo sapiens) (P17676 whole entry, looked up, the tested form may be a part): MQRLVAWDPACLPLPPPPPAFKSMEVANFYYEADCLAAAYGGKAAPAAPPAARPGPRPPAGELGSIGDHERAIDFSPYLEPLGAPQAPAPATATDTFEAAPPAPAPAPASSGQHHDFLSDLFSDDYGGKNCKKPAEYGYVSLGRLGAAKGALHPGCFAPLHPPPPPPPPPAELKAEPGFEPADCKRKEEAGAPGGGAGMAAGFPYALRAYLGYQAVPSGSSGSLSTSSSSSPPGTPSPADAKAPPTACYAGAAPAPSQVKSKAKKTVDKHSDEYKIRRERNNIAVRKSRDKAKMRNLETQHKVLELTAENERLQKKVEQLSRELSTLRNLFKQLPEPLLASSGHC
Chain of Aryl hydrocarbon receptor (Homo sapiens) (P35869 whole entry, looked up): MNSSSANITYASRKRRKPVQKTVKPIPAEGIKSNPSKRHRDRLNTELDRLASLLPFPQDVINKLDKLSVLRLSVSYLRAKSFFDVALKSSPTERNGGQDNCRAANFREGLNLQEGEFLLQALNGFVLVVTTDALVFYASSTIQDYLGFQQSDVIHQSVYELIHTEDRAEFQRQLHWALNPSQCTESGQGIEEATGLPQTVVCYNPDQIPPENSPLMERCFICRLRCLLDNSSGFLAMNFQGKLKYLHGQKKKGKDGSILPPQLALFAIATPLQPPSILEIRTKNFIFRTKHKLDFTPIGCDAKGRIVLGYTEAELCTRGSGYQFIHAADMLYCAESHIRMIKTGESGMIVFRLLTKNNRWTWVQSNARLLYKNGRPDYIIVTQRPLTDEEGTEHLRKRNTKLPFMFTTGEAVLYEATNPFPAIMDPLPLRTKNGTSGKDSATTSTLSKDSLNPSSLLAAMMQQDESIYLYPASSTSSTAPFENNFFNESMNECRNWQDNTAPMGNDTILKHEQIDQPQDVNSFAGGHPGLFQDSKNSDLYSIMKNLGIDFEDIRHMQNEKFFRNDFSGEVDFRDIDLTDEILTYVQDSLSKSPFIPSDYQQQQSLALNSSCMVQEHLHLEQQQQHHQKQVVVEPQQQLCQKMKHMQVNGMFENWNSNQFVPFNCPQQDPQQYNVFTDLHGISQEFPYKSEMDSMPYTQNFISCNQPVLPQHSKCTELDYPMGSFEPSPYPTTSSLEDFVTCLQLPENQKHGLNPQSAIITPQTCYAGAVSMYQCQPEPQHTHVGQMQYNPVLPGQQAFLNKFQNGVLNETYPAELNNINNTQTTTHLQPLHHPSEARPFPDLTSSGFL
Chain of Retinoic acid receptor alpha (Homo sapiens) (P10276 whole entry, looked up): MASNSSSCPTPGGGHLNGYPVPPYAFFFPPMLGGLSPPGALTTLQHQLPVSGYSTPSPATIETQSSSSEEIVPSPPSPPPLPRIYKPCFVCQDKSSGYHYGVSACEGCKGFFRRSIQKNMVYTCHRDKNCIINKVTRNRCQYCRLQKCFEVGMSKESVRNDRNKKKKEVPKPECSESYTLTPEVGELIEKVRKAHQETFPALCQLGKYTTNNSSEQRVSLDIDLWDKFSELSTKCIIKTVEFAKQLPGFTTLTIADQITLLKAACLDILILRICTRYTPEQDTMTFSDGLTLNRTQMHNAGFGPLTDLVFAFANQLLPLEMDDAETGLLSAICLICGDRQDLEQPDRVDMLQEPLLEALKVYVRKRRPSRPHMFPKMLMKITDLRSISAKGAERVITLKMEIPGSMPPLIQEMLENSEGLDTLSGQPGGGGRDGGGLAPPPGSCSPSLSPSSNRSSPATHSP

With `Cc1cc(Cl)ccc1OCCCC(=O)O`, the molecule was classed as inactive in experiment [1], in [2], in [3], in [4], in [5] and in [6]. For the same molecule, the call in experiment [7], in experiment [8], in experiment [9], in experiment [10] and in experiment [11] was inactive.

As to `OC[P+](CO)(CO)CO`, the outcome in experiment [1], in experiment [2], in experiment [3], in experiment [4], in experiment [5] and in experiment [6] was inactive. Also, the result in [7], in experiment [8], in [12], in [9], in [10] and in experiment [11] was inactive.

Take `Nc1ccc(Br)cc1`: the call in [1], in [2], in experiment [3], in experiment [4], in experiment [6] and in [7] was inactive. Further, the call in [12], in experiment [9], in [10] and in experiment [11] was inactive. For the same molecule, in experiment [5], the AC50 (in general, the concentration at which the activity in the assay is half-maximal) is 25.4 µM (active).

Regarding `OC[C@@H](O)[C@H]1O[C@@H]2O[C@H](C(Cl)(Cl)Cl)O[C@@H]2[C@H]1O`, the call in experiment [1], in experiment [2], in experiment [3], in [4], in experiment [5] and in experiment [6] was inactive. For the same molecule, the molecule was classed as inactive in experiment [7], in experiment [8], in experiment [12], in [9], in [10] and in [11].

On to `COC(=O)c1cc(Oc2ccc(Cl)cc2Cl)ccc1[N+](=O)[O-]`, for which the outcome in experiment [1], in experiment [2], in experiment [3], in experiment [4], in experiment [6] and in experiment [8] was inactive. Moreover, the molecule was classed as inactive in experiment [12], in [9] and in experiment [10]. The AC50 is 17 µM (active) in experiment [5], 64.1 µM (active) in [7] and 27.2 µM (active) in [11].

As for `Cc1ccc(OP(=O)(Oc2ccc(C)cc2C)Oc2ccc(C)cc2C)c(C)c1`, the outcome in experiment [1], in experiment [2], in experiment [3], in [5], in experiment [6] and in experiment [7] was inactive. The molecule was called inactive in [8], in experiment [12], in [10] and in [11]. In addition, the AC50 was 11.3 µM (active) in experiment [4] and 25.1 µM (active) in [9].

On to `O=C/C(Cl)=C(/Cl)C(=O)O`, for which the call in [1], in [2], in [5], in experiment [7], in experiment [12] and in experiment [10] was inactive. The AC50 is 94.3 µM (active) in [3]; 70.7 µM (active) in experiment [4]; 61.5 µM (active) in [6]; 100 µM (active) in experiment [9]; 145 µM (active) in experiment [11].

Regarding `CCCCS(=O)(=O)Cl`, the outcome in [1], in [2], in experiment [3], in experiment [4], in experiment [5] and in [13] was inactive. Also, the result in [6], in experiment [7], in experiment [12], in experiment [10] and in experiment [11] was inactive.

As for `O=NN1CCCCCC1`, the result in [1], in [2], in [3], in experiment [4], in experiment [5] and in experiment [6] was inactive. Besides, the outcome in experiment [7], in [8], in experiment [9], in experiment [10] and in experiment [11] was inactive.

In the case of `COc1ccc(N)cc1`, the call in experiment [1], in experiment [2], in [3], in experiment [4], in [5] and in [13] was inactive. Moreover, the outcome in experiment [6], in experiment [7], in experiment [9], in experiment [10] and in experiment [11] was inactive.

For the molecule `Clc1ccc(C(Cl)(Cl)Cl)cn1`, the result in experiment [1], in experiment [2], in experiment [3], in experiment [4], in [13] and in [6] was inactive. The molecule was called inactive in experiment [7], in experiment [12], in experiment [10] and in experiment [11]. Besides, in experiment [5], the AC50 is 5.67 µM (active).
